Assay outcomes (PubChem)
An excerpt weighted towards active compounds, which were near 3.7% of everything screened.
Anthrax LF prot: blocks Bacillus anthracis lethal factor protease; AID 588501; inhibition, % at 10 µM; P15917; multiplex microsphere protease cleavage assay, LF; hit rate 0.12% among 360,000; note: plate controls were buffer without enzyme for full effect and enzyme alone for no effect
BoNT F protease: blocks Botulinum neurotoxin F light chain protease. Multiplex microsphere protease cleavage assay, flow cytometry. inhibition, % at 10 µM. hit rate 0.22% among 360,000; in the data active = inhibition above about 35%, passing the limit was not always enough; inconclusive = no clear call, values can overlap the other calls; note: plate controls were buffer without enzyme for full effect and enzyme alone for no effect
BoNT-A LC inh2: inhibitors of Botulinum neurotoxin A light chain protease; inhibition, % at 10 µM; hit rate 0.17% among 360,000; multiplex microsphere protease substrate cleavage, flow cytometry; AID 588499; note: plate controls were buffer without enzyme for full effect and enzyme alone for no effect
Autofluor counter: counter-screen for toxin protease inhibitors: compound fluorescence; compound autofluorescence counterscreen, microsphere flow cytometry; active compounds read high; fluorescence intensity (no concentration beside the values); hit rate 3.1% among 360,000; in the data active = fluorescence intensity above about 16000; inconclusive = no clear call, values can overlap the other calls
MazEF act: increases E. coli MazEF RNase cleavage of RNA | P0AE70 | FAM/BHQ RNA-DNA oligo cleavage fluorescence, 5 h | activation, % at 20 µM | hit rate 0.32% among 350,000 | AID 504720; in the data active = activation above about 50%
Target sequence (P0AE70 whole entry, looked up): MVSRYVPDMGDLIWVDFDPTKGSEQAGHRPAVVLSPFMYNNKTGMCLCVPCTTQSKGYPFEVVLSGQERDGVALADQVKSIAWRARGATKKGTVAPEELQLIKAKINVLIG
Active calls of the source: *. Cut-off read from the data, not from the text of the source, unless noted: active = inhibition above about 30%; inconclusive = no clear call, values can overlap the other calls; inactive = below that.

Results for CCOc1ccc(C)cc1S(=O)(=O)n1cnc2ccccc21 ?
Anthrax LF prot: -4; BoNT F protease: inconclusive; BoNT-A LC inh2: -1; Autofluor counter: 2946; MazEF act: 0

How did COC(=O)c1nnn(Cc2ccccc2)c1N do in these assays?
Anthrax LF prot: 2; BoNT F protease: -4; BoNT-A LC inh2: 0; Autofluor counter: 2374; MazEF act: -1

Results for COc1cc2c(cc1OC)CN(CC(=O)Nc1ccc(S(=O)(=O)N(C)C)cc1)CC2 ?
Anthrax LF prot: 4; BoNT F protease: 1; BoNT-A LC inh2: 1; Autofluor counter: 4749; MazEF act: 9

What do the screens show for `Cc1cccc(N(C)c2cc(-c3ccc(F)cc3)nc3ccnn23)c1`?
Anthrax LF prot: -18; BoNT F protease: -28; BoNT-A LC inh2: 1; Autofluor counter: 3372

What do the screens show for `CC(CNC(=O)C1CCCCC1C(=O)O)c1ccccc1` (stereo unspecified)?
Anthrax LF prot: -3; BoNT F protease: 2; BoNT-A LC inh2: 1; Autofluor counter: 22629*; MazEF act: 3

Results for CCc1ccc(N2C(=O)Cc3c2nc(N)c(C#N)c3N)cc1 ?
Anthrax LF prot: 0; BoNT F protease: 5; BoNT-A LC inh2: inconclusive; Autofluor counter: 21928*; MazEF act: -69

How did Cc1cccc(C(=O)Nc2cccc(C(=O)N/N=C/c3cccc(C)n3)c2)c1 do in these assays?
Anthrax LF prot: -7; BoNT F protease: 16; BoNT-A LC inh2: -2; Autofluor counter: 3795; MazEF act: 12

Results for O=[N+]([O-])c1nn(-c2ccc3c(c2)OCCO3)n(O)c1=NCc1ccccc1Cl ?
Anthrax LF prot: 1; BoNT F protease: -10; BoNT-A LC inh2: 0; Autofluor counter: 7389; MazEF act: 71*

What do the screens show for `O=C(NCc1ccccn1)c1cc2cc(Br)ccc2oc1=O`?
Anthrax LF prot: -2; BoNT F protease: -10; BoNT-A LC inh2: -6; Autofluor counter: 25730*; MazEF act: -2

Results for Cn1ccnc1SCC(=O)Nc1cc(C(F)(F)F)ccc1N1CCOCC1 ?
Anthrax LF prot: -1; BoNT F protease: 1; BoNT-A LC inh2: inconclusive; Autofluor counter: 16282*; MazEF act: 4

How did COc1ccc(C(=O)Nn2c(SCC(=O)NC3CCCCC3)nc3ccccc3c2=O)cc1 do in these assays?
Anthrax LF prot: -1; BoNT F protease: -2; BoNT-A LC inh2: -1; Autofluor counter: 20612*; MazEF act: 5

How did Cc1cc(C)c(C(=O)/C=C/c2ccc(C(C)C)cc2)c(=O)[nH]1 do in these assays?
Anthrax LF prot: -1; BoNT F protease: 5; BoNT-A LC inh2: 5; Autofluor counter: 17863*; MazEF act: 4

How did CCCCNC(=O)C(NC(=O)c1ccc(=O)[nH]c1)C(=O)c1ccccc1 (stereo unspecified) do in these assays?
Anthrax LF prot: -4; BoNT F protease: 1; BoNT-A LC inh2: 0; Autofluor counter: 6276

What do the screens show for `CCOC(=O)CSc1nc(C)cc(C)n1`?
Anthrax LF prot: 1; BoNT F protease: -1; BoNT-A LC inh2: 0; Autofluor counter: 2533; MazEF act: 5

Results for O=C(c1ccco1)N1CCN(C(=O)C2CCN(S(=O)(=O)c3cccs3)CC2)CC1 ?
Anthrax LF prot: 5; BoNT F protease: 6; BoNT-A LC inh2: 4; Autofluor counter: 18565*; MazEF act: -10

Results for CCOC(=O)N(c1ccccc1)P1(=S)OCCO1 ?
MazEF act: 2

How did CCOc1cc(NC(=S)Nc2cccc(C)c2)c(OCC)cc1NC(=O)CC(C)C do in these assays?
Anthrax LF prot: -2; BoNT F protease: -4; BoNT-A LC inh2: -1; Autofluor counter: 22828*; MazEF act: 6

Results for CCCC1NC(=O)c2cc3ccccc3cc2-n2c1nc1ccc(C)cc1c2=O (stereo unspecified) ?
Anthrax LF prot: -6; BoNT F protease: 2; BoNT-A LC inh2: 0; Autofluor counter: 3670; MazEF act: -4

How did c1ccc(COc2ncnc3c2ncn3CCCN2CCN(c3ncccn3)CC2)cc1 do in these assays?
Anthrax LF prot: -1; BoNT F protease: -7; BoNT-A LC inh2: 0; Autofluor counter: 2838; MazEF act: 8

Results for O=C(c1cc(C2CC2)nc2ccc(Br)cc12)N1N=C(C(F)F)CC1(O)C(F)F (stereo unspecified) ?
Anthrax LF prot: -2; BoNT F protease: -1; BoNT-A LC inh2: 2; Autofluor counter: 22047*; MazEF act: -7

Results for O=C(Cn1c(C(F)(F)F)nc2ccccc21)c1ccccc1 ?
Anthrax LF prot: -2; BoNT F protease: 5; BoNT-A LC inh2: 0; Autofluor counter: 12188; MazEF act: -7
